The values below come from publication PMC11006913.

Changes are numbered by the printed parent chain.

Assay in all cases: PBM; 200 nM protein, PBS
Common to all, as to details: dsDNA, one strand shown

In experiment [1] the target is T1, PAX4 (Homo sapiens, UniProt O43316 9-242, R200K).
T1 sequence: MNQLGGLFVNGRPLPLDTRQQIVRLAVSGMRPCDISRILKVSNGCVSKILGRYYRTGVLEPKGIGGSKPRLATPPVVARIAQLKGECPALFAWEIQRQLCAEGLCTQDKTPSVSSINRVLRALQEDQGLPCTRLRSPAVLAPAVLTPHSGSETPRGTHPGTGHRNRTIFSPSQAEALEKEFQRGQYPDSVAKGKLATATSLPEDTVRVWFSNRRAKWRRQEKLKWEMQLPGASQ

In experiment [2] the target is T2, PAX4 (Homo sapiens, UniProt O43316 9-242).
T2 sequence: T1 sequence with K192R

Experiment [3] concerns the target HOXD13 (Homo sapiens, UniProt P35453 263-343, T313R).
Experiment [4] concerns the target T3, PAX4 (Homo sapiens, UniProt O43316 9-242, R200Q).
T3 sequence: T1 sequence with K192Q

For experiment [5], the target named is HOXD13 (Homo sapiens, UniProt P35453 263-343).
Chain of HOXD13 (Homo sapiens, UniProt P35453 263-343) (P35453 263-343): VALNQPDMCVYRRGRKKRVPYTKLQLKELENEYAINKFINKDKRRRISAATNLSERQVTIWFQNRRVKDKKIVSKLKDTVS
For experiment [6], the target named is T4, PAX4 (Homo sapiens, UniProt O43316 9-242, F177V).
T4 sequence: T1 sequence with F169V, K192R

For experiment [7], the target named is T5, PAX4 (Homo sapiens, UniProt O43316 9-242, F177Y).
T5 sequence: T1 sequence with F169Y, K192R

The target of experiment [8] is HOXD13 (Homo sapiens, UniProt P35453 263-343, T313A).
Chain of HOXD13 (Homo sapiens, UniProt P35453 263-343, T313A) (P35453 263-343 T313A): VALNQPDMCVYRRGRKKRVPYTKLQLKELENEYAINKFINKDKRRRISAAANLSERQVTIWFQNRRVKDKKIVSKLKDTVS
Experiment [9] concerns the target T6, PAX4 (Homo sapiens, UniProt O43316 9-242, R227W).
T6 sequence: T1 sequence with K192R, R219W

In experiment [10] the target is PROP1 (Homo sapiens, UniProt O75360 56-141).
Chain of PROP1 (Homo sapiens, UniProt O75360 56-141) (O75360 56-141): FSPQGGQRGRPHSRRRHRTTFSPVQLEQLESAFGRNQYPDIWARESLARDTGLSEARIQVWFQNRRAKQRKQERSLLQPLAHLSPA
Experiment [11] concerns the target PROP1 (Homo sapiens, UniProt O75360 56-141, R99H).
Experiment [12] has as its target PROP1 (Homo sapiens, UniProt O75360 56-141, F88S).
Another experiment has as its target T7, NKX2-6 (Homo sapiens, UniProt A6NCS4 118-204, R150C).
T7 sequence: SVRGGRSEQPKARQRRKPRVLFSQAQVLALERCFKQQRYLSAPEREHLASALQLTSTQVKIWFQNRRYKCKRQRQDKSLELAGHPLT

Experiment [13] deals with ALX3 (Homo sapiens, UniProt O95076 139-225, N203Q).
Chain of ALX3 (Homo sapiens, UniProt O95076 139-225, N203Q) (O95076 139-225 N203Q): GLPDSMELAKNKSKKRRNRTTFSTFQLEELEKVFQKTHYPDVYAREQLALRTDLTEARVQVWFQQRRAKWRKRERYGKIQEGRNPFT
The target of experiment [14] is ALX3 (Homo sapiens, UniProt O95076 139-225).
Chain of ALX3 (Homo sapiens, UniProt O95076 139-225) (O95076 139-225): as the sequence (O95076 139-225 N203Q) above, with Q65N counted along it
Experiment [15] addresses ALX3 (Homo sapiens, UniProt O95076 139-225, L168Q).
For experiment [16], the target named is ALX3 (Homo sapiens, UniProt O95076 139-225, L168V).
Chain of ALX3 (Homo sapiens, UniProt O95076 139-225, L168V) (O95076 139-225 L168V): as the sequence (O95076 139-225 N203Q) above, with L30V, Q65N counted along it
Experiment [17] addresses ALX3 (Homo sapiens, UniProt O95076 139-225, N203S).
In experiment [18] the target is HOXA2 (Homo sapiens, UniProt O43364 129-215, R185T).
Chain of HOXA2 (Homo sapiens, UniProt O43364 129-215, R185T) (O43364 129-215 R185T): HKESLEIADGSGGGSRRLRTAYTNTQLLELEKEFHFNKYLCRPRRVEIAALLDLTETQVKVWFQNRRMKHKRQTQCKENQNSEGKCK
In experiment [19] the target is MSX2 (Homo sapiens, UniProt P35548 130-214, R199I).
Chain of MSX2 (Homo sapiens, UniProt P35548 130-214, R199I) (P35548 130-214 R199I): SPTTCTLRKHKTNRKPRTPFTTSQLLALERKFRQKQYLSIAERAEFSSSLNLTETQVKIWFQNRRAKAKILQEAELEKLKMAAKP
For experiment [20], the target named is HOXA2 (Homo sapiens, UniProt O43364 129-215, R185K).
Chain of HOXA2 (Homo sapiens, UniProt O43364 129-215, R185K) (O43364 129-215 R185K): as the sequence (O43364 129-215 R185T) above, with T57K counted along it
The target in experiment [21] is MSX2 (Homo sapiens, UniProt P35548 130-214).
Chain of MSX2 (Homo sapiens, UniProt P35548 130-214) (P35548 130-214): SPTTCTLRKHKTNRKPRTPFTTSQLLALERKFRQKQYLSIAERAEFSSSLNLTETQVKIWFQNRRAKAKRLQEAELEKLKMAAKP
For experiment [22], the target named is MSX2 (Homo sapiens, UniProt P35548 130-214, F161Y).
Chain of MSX2 (Homo sapiens, UniProt P35548 130-214, F161Y) (P35548 130-214 F161Y): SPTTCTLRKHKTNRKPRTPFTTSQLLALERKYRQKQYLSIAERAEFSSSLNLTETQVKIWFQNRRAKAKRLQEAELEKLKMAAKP
Experiment [23] addresses HOXA2 (Homo sapiens, UniProt O43364 129-215, Y150S).
Experiment [24] has as its target HOXA2 (Homo sapiens, UniProt O43364 129-215).

Chain of HOXA2 (Homo sapiens, UniProt O43364 129-215, Y150S) (O43364 129-215 Y150S): as the sequence (O43364 129-215 R185T) above, with Y22S, T57R counted along it
Chain of ALX3 (Homo sapiens, UniProt O95076 139-225, L168Q) (O95076 139-225 L168Q): as the sequence (O95076 139-225 N203Q) above, with L30Q, Q65N counted along it
Chain of HOXA2 (Homo sapiens, UniProt O43364 129-215) (O43364 129-215): as the sequence (O43364 129-215 R185T) above, with T57R counted along it
Chain of HOXD13 (Homo sapiens, UniProt P35453 263-343, T313R) (P35453 263-343 T313R): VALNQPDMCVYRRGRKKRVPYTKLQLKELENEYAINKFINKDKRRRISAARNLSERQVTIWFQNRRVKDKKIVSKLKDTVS
Chain of PROP1 (Homo sapiens, UniProt O75360 56-141, R99H) (O75360 56-141 R99H): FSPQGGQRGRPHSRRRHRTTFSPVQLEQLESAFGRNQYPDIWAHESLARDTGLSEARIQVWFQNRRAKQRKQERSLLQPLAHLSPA
Chain of ALX3 (Homo sapiens, UniProt O95076 139-225, N203S) (O95076 139-225 N203S): as the sequence (O95076 139-225 N203Q) above, with Q65S counted along it
Chain of PROP1 (Homo sapiens, UniProt O75360 56-141, F88S) (O75360 56-141 F88S): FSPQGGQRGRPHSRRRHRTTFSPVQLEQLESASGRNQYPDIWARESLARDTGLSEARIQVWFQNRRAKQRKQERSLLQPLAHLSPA

Consider CCTCCCCC, for which the binding signal with PAX4 [1] was 9.47 upbm affinity estimate (log intensity, higher = more binding, comparable within an allelic series); with PAX4 [2], 9.49 upbm affinity estimate (log intensity, higher = more binding, comparable within an allelic series); in the experiment with HOXD13 [3] it was 9.14 upbm affinity estimate (log intensity, higher = more binding, comparable within an allelic series); in the experiment with PAX4 [4], 9.57 upbm affinity estimate (log intensity, higher = more binding, comparable within an allelic series); in the experiment with HOXD13 [5] it was 9.51 upbm affinity estimate (log intensity, higher = more binding, comparable within an allelic series); in the experiment with PAX4 [6], 9.21 upbm affinity estimate (log intensity, higher = more binding, comparable within an allelic series). Moreover, the binding signal in the experiment with PAX4 [7] is 9.2 upbm affinity estimate (log intensity, higher = more binding, comparable within an allelic series); with HOXD13 [8] it was 9.46 upbm affinity estimate (log intensity, higher = more binding, comparable within an allelic series); in the experiment with PAX4 [9] it was 9.23 upbm affinity estimate (log intensity, higher = more binding, comparable within an allelic series).
On to GCCGGGAC, for which the binding signal in the experiment with PAX4 [1] is 9.33 upbm affinity estimate (log intensity, higher = more binding, comparable within an allelic series); with PAX4 [2], 9.39 upbm affinity estimate (log intensity, higher = more binding, comparable within an allelic series); with PAX4 [4] it was 9.37 upbm affinity estimate (log intensity, higher = more binding, comparable within an allelic series); in the experiment with PAX4 [6], 9.2 upbm affinity estimate (log intensity, higher = more binding, comparable within an allelic series); in the experiment with PAX4 [7] it was 9.2 upbm affinity estimate (log intensity, higher = more binding, comparable within an allelic series); with PROP1 [10], 7.02 upbm affinity estimate (log intensity, higher = more binding, comparable within an allelic series). Further, the binding signal in the experiment with PROP1 [11] was 6.96 upbm affinity estimate (log intensity, higher = more binding, comparable within an allelic series); with PROP1 [12] it was 6.46 upbm affinity estimate (log intensity, higher = more binding, comparable within an allelic series); with PAX4 [9] it was 9.24 upbm affinity estimate (log intensity, higher = more binding, comparable within an allelic series).
On to GCCCGGCA, for which the binding signal was 9.23 upbm affinity estimate (log intensity, higher = more binding, comparable within an allelic series) with PAX4 [1]; 9.34 upbm affinity estimate (log intensity, higher = more binding, comparable within an allelic series) with PAX4 [2]; 9.33 upbm affinity estimate (log intensity, higher = more binding, comparable within an allelic series) in the experiment with NKX2-6; 9.28 upbm affinity estimate (log intensity, higher = more binding, comparable within an allelic series) in the experiment with PAX4 [4]; 9.09 upbm affinity estimate (log intensity, higher = more binding, comparable within an allelic series) with PAX4 [6]; 9.13 upbm affinity estimate (log intensity, higher = more binding, comparable within an allelic series) with PAX4 [7]. In addition, in the experiment with PAX4 [9], the binding signal was 9.21 upbm affinity estimate (log intensity, higher = more binding, comparable within an allelic series).
As for ATTATTTC, the binding signal with PAX4 [1] was 10.8 upbm affinity estimate (log intensity, higher = more binding, comparable within an allelic series); with PAX4 [2], 11.1 upbm affinity estimate (log intensity, higher = more binding, comparable within an allelic series); with PAX4 [4], 10.9 upbm affinity estimate (log intensity, higher = more binding, comparable within an allelic series); with PAX4 [6], 10.4 upbm affinity estimate (log intensity, higher = more binding, comparable within an allelic series).
Regarding GAAGGACC, the binding signal was 9.27 upbm affinity estimate (log intensity, higher = more binding, comparable within an allelic series) in the experiment with PAX4 [1]; 9.3 upbm affinity estimate (log intensity, higher = more binding, comparable within an allelic series) with PAX4 [2]; 7.9 upbm affinity estimate (log intensity, higher = more binding, comparable within an allelic series) with ALX3 [13]; 9.41 upbm affinity estimate (log intensity, higher = more binding, comparable within an allelic series) with PAX4 [4]; 9.34 upbm affinity estimate (log intensity, higher = more binding, comparable within an allelic series) in the experiment with PAX4 [6]; 7.9 upbm affinity estimate (log intensity, higher = more binding, comparable within an allelic series) with ALX3 [14]. The binding signal is 9.33 upbm affinity estimate (log intensity, higher = more binding, comparable within an allelic series) with PAX4 [7]; 7.8 upbm affinity estimate (log intensity, higher = more binding, comparable within an allelic series) in the experiment with ALX3 [15]; 7.85 upbm affinity estimate (log intensity, higher = more binding, comparable within an allelic series) with ALX3 [16]; 9.46 upbm affinity estimate (log intensity, higher = more binding, comparable within an allelic series) with PAX4 [9]; 7.83 upbm affinity estimate (log intensity, higher = more binding, comparable within an allelic series) with ALX3 [17].
Consider AGGGGGCC, for which the binding signal with PAX4 [1] was 8.96 upbm affinity estimate (log intensity, higher = more binding, comparable within an allelic series); with PAX4 [2], 9.02 upbm affinity estimate (log intensity, higher = more binding, comparable within an allelic series); in the experiment with HOXA2 [18] it was 7.23 upbm affinity estimate (log intensity, higher = more binding, comparable within an allelic series); in the experiment with MSX2 [19], 9.51 upbm affinity estimate (log intensity, higher = more binding, comparable within an allelic series); in the experiment with PAX4 [4], 9.05 upbm affinity estimate (log intensity, higher = more binding, comparable within an allelic series); with HOXA2 [20] it was 10.2 upbm affinity estimate (log intensity, higher = more binding, comparable within an allelic series). Further, the binding signal was 9.04 upbm affinity estimate (log intensity, higher = more binding, comparable within an allelic series) with PAX4 [6]; 9.64 upbm affinity estimate (log intensity, higher = more binding, comparable within an allelic series) with MSX2 [21]; 9.04 upbm affinity estimate (log intensity, higher = more binding, comparable within an allelic series) with PAX4 [7]; 9.59 upbm affinity estimate (log intensity, higher = more binding, comparable within an allelic series) with MSX2 [22]; 9.1 upbm affinity estimate (log intensity, higher = more binding, comparable within an allelic series) in the experiment with PAX4 [9]; 10.2 upbm affinity estimate (log intensity, higher = more binding, comparable within an allelic series) with HOXA2 [23]. Also, the binding signal in the experiment with HOXA2 [24] was 7.17 upbm affinity estimate (log intensity, higher = more binding, comparable within an allelic series).
